# According to PubChem BioAssay (NCATS):
# Inconclusive results are not listed. Activity calls are given as the source filed them. The call rests on the fitted dose curve; in most records, active means well fitted curve in the direction sought with a large enough effect; inconclusive means small, poorly fitted or top-dose-only effect, or another doubt; inactive means no such curve, though single readings can be large; an effect the other way counts as inactive or inconclusive.
# Tested on: not listed separately
# Experiment: Inducers of the Endoplasmic Reticulum Stress Response (ERSR) in human glioma: Validation (AID 504836); further: 0% is about no effect
# Settings: human glioma cells, ER stress response reporter; series mostly up to 38.3 µM; activation: at the top concentration
# Method in brief: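 Stably transfected U87-MG human glioma cells carrying a GRP78-based luminescent sensor were seeded at 1000 cells/well, pin-dosed with compounds and incubated 16 h. Luciferase reagent was then added, and end-point luminescence was read after 10 min at room temperature.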
row,SMILES,activation
1,OC(CCN1CCCCC1)(c1ccccc1)C1CC2C=CC1C2 (stereo unspecified),-2.64% (inactive)
2,NCCc1cnc[nH]1,0.566% (inactive)
3,C#CCN(C)CCCOc1ccc(Cl)cc1Cl,2.76% (inactive)
4,CNC(=O)Oc1ccc2c(c1)[C@]1(C)CCN(C)[C@@H]1N2C,-1.03% (inactive)
5,CC(C(O)c1ccc(O)cc1)N1CCC(Cc2ccccc2)CC1 (stereo unspecified),1.4% (inactive)
6,CN(C)CCN(Cc1cccs1)c1ccccn1,-1.5% (inactive)
7,CCN(CC)CC(=O)Nc1c(C)cccc1C,-0.804% (inactive)
8,O=C(O)CN(CCOCCOCCN(CC(=O)O)CC(=O)O)CC(=O)O,-4.55% (inactive)
9,CN1Cc2c(N)cccc2C(c2ccccc2)C1 (stereo unspecified),-6.09% (inactive)
10,COc1nc(C)nc(Cl)c1NC1=NCCN1,-0.743% (inactive)
11,CCN(CC)CCCN(c1ccccc1)C1Cc2ccccc2C1,-4.2% (inactive)
12,C=CCc1ccccc1OCC(O)CNC(C)C (stereo unspecified),-1.18% (inactive)
13,Cc1[nH]c(=O)c(C#N)cc1-c1ccc2nccn2c1,-3.49% (inactive)
14,CC1=C(CC(=O)O)c2cc(F)ccc2/C1=C\c1ccc(S(C)(=O)=O)cc1,-2.22% (inactive)
15,Cc1cc(C(C)(C)C)cc(C)c1CC1=NCCN1,-2.41% (inactive)
16,C[N+](C)(C)CCOC(=O)CCC(=O)OCC[N+](C)(C)C,-3.18% (inactive)
17,CCCCCN(CCCCC)C(=O)C(CCC(=O)O)NC(=O)c1ccc(Cl)c(Cl)c1 (stereo unspecified),-2.79% (inactive)
18,CN(C)C(=O)Oc1cccc([N+](C)(C)C)c1,0.849% (inactive)
19,CSc1ccc(C(=O)c2[nH]c(=O)[nH]c2C)cc1,-0.0656% (inactive)
20,CCCN(CCC)C(=O)C(CCC(=O)O)NC(=O)c1ccccc1 (stereo unspecified),1.66% (inactive)
21,Cc1cc(C)c(/C=C2\C(=O)Nc3ccccc32)[nH]1,0.328% (inactive)
22,CCCn1cnc2c1c(=O)n(CCCCC(C)=O)c(=O)n2C,-1.37% (inactive)
23,CCCCNc1ccc(C(=O)OCCN(C)C)cc1,0.945% (inactive)
24,NS(=O)(=O)c1cc2c(cc1Cl)NCNS2(=O)=O,-4.25% (inactive)
25,CCCCC1C(=O)N(c2ccccc2)N(c2ccccc2)C1=O,-1.28% (inactive)
26,Cc1ccc(/C(=C\CN2CCCC2)c2ccccn2)cc1,-1.08% (inactive)
27,CN(C(=O)CCCOc1ccc2[nH]c(=O)ccc2c1)C1CCCCC1,7.38% (inactive)
28,CCCCNc1cc(C(=O)O)cc(S(N)(=O)=O)c1Oc1ccccc1,-1.23% (inactive)
29,C[C@]12CC[C@@H]3c4ccc(O)cc4CC[C@H]3[C@@H]1CCC2=O,3.36% (inactive)
30,Oc1ccc(O)cc1,3.38% (inactive)

# Target: Ubiquitin carboxyl-terminal hydrolase 1 (Homo sapiens) (UniProt O94782)
# Experiment: Inhibitors of USP1/UAF1: Pilot qHTS (AID 504865); further: nearly all actives have a fitted effect of over 35% in size; further: potency means the concentration at half of the fitted maximal effect;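 on activity change, negative = inhibition: rhodamine fluorescence freed from ubiquitin-rhodamine substrate followed over time; top concentration of the series differs between compounds; on the % scale 0 is the no-effect control and ±100 the full control effect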
# Settings: purified USP1/UAF1, Ub-rhodamine cleavage fluorescence; series mostly up to 114 µM; activity change, negative = inhibition: at the top concentration
# Method in brief: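 Kinetic fluorescence assay: 1nM USP1/UAF1, 15 min compound preincubation, then 150nM Ub-Rho; 480/540 nm.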
# Ubiquitin carboxyl-terminal hydrolase 1 (Homo sapiens), sequence (O94782 whole entry, looked up): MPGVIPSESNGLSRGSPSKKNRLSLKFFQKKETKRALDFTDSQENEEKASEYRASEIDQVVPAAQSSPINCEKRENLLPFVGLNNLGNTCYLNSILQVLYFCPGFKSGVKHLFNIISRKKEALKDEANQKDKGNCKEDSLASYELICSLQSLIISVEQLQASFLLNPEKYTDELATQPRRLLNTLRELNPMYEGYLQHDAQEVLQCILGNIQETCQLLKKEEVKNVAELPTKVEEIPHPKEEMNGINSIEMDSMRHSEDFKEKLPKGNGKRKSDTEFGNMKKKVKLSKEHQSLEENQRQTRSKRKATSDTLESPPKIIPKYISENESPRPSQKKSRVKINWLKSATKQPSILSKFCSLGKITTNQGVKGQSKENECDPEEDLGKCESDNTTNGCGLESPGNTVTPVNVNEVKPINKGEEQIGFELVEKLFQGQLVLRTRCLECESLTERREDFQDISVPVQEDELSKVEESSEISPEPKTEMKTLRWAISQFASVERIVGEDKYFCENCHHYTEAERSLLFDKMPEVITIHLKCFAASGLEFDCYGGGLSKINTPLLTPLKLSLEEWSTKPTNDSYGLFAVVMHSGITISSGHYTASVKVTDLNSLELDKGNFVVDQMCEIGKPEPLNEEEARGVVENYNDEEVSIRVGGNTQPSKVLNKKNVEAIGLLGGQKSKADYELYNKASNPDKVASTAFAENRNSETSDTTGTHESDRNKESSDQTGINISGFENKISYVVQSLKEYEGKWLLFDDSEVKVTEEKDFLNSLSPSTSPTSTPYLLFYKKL
SMILES,Potency,"activity change, negative = inhibition"
CN(C)CC/C=C1\c2ccccc2Sc2ccc(Cl)cc21,inactive,–
CNC(=O)Oc1ccc2c(c1)[C@]1(C)CCN(C)[C@@H]1N2C,inactive,–
CCCCCCCCCCCCCCCC[n+]1ccccc1,20 µM (active),–
Clc1ccc(C(OCCN2CCCCC2)c2ccccc2)cc1 (stereo unspecified),–,-10.2% (inactive)
CCN1CCCC(OC(=O)C(c2ccccc2)c2ccccc2)C1 (stereo unspecified),–,-12.1% (inactive)
COP(=O)(OC)C(O)C(Cl)(Cl)Cl (stereo unspecified),–,7.96% (inactive)
CCN(CC)C(C)C(=O)c1ccccc1 (stereo unspecified),–,-7.05% (inactive)
CCCC(C)C1(CC)C(=O)N=C(S)NC1=O (stereo unspecified),–,-11.6% (inactive)
CN(C)C(=O)Oc1cc(OC(=O)N(C)C)cc(C(O)CNC(C)(C)C)c1 (stereo unspecified),–,-3.95% (inactive)
C[C@H](N)[C@H](O)c1ccc(O)c(O)c1,–,-7.32% [at 54.9 µM] (inactive)
CN(C)C(=S)SSC(=S)N(C)C,inactive,–
